# PubChem BioAssay (EPA / NIEHS)
# Inconclusive results are not listed. Active and inactive are the calls of the source. The calls were made as follows: active = hit-call score of the fitted dose curve at least 0.9, where 1 is the maximum; inconclusive = response in the unintended direction; inactive = score below 0.9.
# Columns and labels:
# [1] = target: human Matrix Metalloproteinase-2 (MMP2), MMP2 (gene 4313) (UniProt P08253); assay: NVS_ENZ_hMMP2: NovaScreen (NVS) Enzymatic Assay for human Matrix Metalloproteinase-2 (MMP2) (AID 2283184)
# How it was run: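 Compounds first screened in duplicate at a single 25 uM, with actives followed up in concentration series. Recombinant human MMP2 cleaves a fluorogenic substrate; fluorescence taken at 1 h, inhibition fitted relative to DMSO.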
# [2] = target: Collagenase 3 (Homo sapiens) (UniProt P45452); assay: NVS_ENZ_hMMP13: NovaScreen (NVS) Enzymatic Assay for human Matrix Metalloproteinase-13 (MMP13) (AID 2283182)
# How it was run: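 Recombinant MMP13 cleaving fluorescent substrate, cell-free, measured 1 h after dosing. Primary duplicate screen at 25 uM; actives tested in concentration-response up to 50 uM; loss of signal relative to DMSO.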
# [3] = target: human Matrix Metalloproteinase-7 (MMP7), MMP7 (gene 4316) (UniProt P09237); assay: NVS_ENZ_hMMP7: NovaScreen (NVS) Enzymatic Assay for human Matrix Metalloproteinase-7 (MMP7) (AID 2283183)
# How it was run: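 Compounds first tested at 25 uM in duplicate, then at up to 50 uM in concentration series if active. Protease activity measured by fluorescence intensity 1 h after dosing, with fitting relative to DMSO.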
# [4] = target: human Matrix Metalloproteinase-3 (MMP3), MMP3 (gene 4314) (UniProt P08254); assay: NVS_ENZ_hMMP3: NovaScreen (NVS) Enzymatic Assay for human Matrix Metalloproteinase-3 (MMP3) (AID 2283185)
# How it was run: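 Fluorescent substrate turnover by recombinant MMP3 read after 1 h, signal loss scored against DMSO. Compounds first run in duplicate at 25 uM single dose, then actives confirmed by concentration series.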
# [5] = target: human Phosphodiesterase 4A1 (PDE4A1), PDE4A (gene 5141) (UniProt P27815); assay: NVS_ENZ_hPDE4A1: NovaScreen (NVS) Enzymatic Assay for human Phosphodiesterase 4A1 (PDE4A1) (AID 2283191)
# How it was run: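 Fluorescent substrate turnover by recombinant PDE4A1 read after 1 h by mobility-shift separation. Primary duplicate screen at 25 uM; hits retested in concentration series with a 50 uM maximum, relative to DMSO.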
# [6] = target: human Phosphodiesterase 5 (PDE5), PDE5A (gene 8654) (UniProt O76074); assay: NVS_ENZ_hPDE5: NovaScreen (NVS) Enzymatic Assay for human Phosphodiesterase 5 (PDE5) (AID 2283194)
# How it was run: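 Screening began in duplicate at 25 uM, with actives taken into concentration-response. Enzyme activity of recombinant PDE5 toward its substrate was measured at 1 h by fluorescence mobility-shift detection, relative to DMSO controls.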
# [7] = target: human Phosphodiesterase 10 (PDE10), PDE10A (gene 10846) (UniProt Q9Y233); assay: NVS_ENZ_hPDE10: NovaScreen (NVS) Enzymatic Assay for human Phosphodiesterase 10 (PDE10) (AID 2283195)
# How it was run: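 Readout is fluorescence intensity following electrophoretic mobility-shift separation, 1 h after dosing of isolated PDE10A protein. Hits meeting a preset threshold at 25 uM went to concentration series (max 50 uM), analysed relative to DMSO.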
# [8] = target: Mitogen-activated protein kinase 3 (Homo sapiens) (UniProt P27361); assay: NVS_ENZ_hMAPK3: NovaScreen (NVS) Enzymatic Assay for human Mitogen-Activated Protein Kinase 3 (MAPK 3) (AID 2283177)
# How it was run: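 Chemicals were first tested in duplicate at 25 uM, with hits re-run as concentration series (max 50 uM). Recombinant enzyme activity, measured 1 h post-dose in a cell-free format, was read by fluorescence/mobility shift relative to DMSO.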
# [9] = target: human Matrix Metalloproteinase-9 (MMP9), MMP9 (gene 4318) (UniProt P14780); assay: NVS_ENZ_hMMP9: NovaScreen (NVS) Enzymatic Assay for human Matrix Metalloproteinase-9 (MMP9) (AID 2283190);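 also: cell-free recombinant MMP9 protease activity read by fluorescent substrate signal; active means inhibition seen as loss of fluorescence signal versus DMSO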
# How it was run: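 Screening concentration 25 uM, duplicate wells, then dose series for confirmation. Cell-free enzymatic reaction measured by fluorescence intensity 1 h post-dosing; decreased signal versus DMSO taken as activity.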
# [10] = target: human Protein Phosphatase, Mg2+/Mn2+ Dependent 1A (PPM1A), PPM1A (gene 5494) (UniProt P35813); assay: NVS_ENZ_hPPM1A: NovaScreen (NVS) Enzymatic Assay for human Protein Phosphatase, Mg2+/Mn2+ Dependent 1A (PPM1A) (AID 2283198)
# How it was run: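 Primary screen in duplicate at 25 uM, with actives then titrated to a maximum of 50 uM. Recombinant PPM1A dephosphorylation of fluorescent substrate measured at 1 h, with substrate and product separated by mobility shift; inhibition fitted against DMSO.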
# [11] = target: human Mitogen- and Stress-activated Protein Kinase-1 (Msk1), RPS6KA5 (gene 9252) (UniProt O75582); assay: NVS_ENZ_hMsk1: NovaScreen (NVS) Enzymatic Assay for human Mitogen- and Stress-activated Protein Kinase-1 (Msk1) (AID 2283187)
# How it was run: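 Chemicals first run in duplicate at 25 uM, with actives followed up in singleton concentration series to 50 uM maximum. Enzyme activity came from substrate/product mobility-shift separation with fluorescence detection after 1 h incubation of the recombinant protein.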
# [12] = target: cAMP-dependent protein kinase catalytic subunit alpha (Homo sapiens) (UniProt P17612); assay: NVS_ENZ_hPKA: NovaScreen (NVS) Enzymatic Assay for human Protein Kinase A (PKA) (AID 2283192)
# How it was run: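 Cell-free kinase activity read by fluorescence after mobility-shift separation of substrate and product, 1 h post-dosing. Single-concentration duplicate screen (25 uM) preceded singleton concentration series (top 50 uM); loss of signal versus DMSO.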
# Sequence of human Matrix Metalloproteinase-2 (MMP2), MMP2 (gene 4313) (P08253 whole entry, looked up): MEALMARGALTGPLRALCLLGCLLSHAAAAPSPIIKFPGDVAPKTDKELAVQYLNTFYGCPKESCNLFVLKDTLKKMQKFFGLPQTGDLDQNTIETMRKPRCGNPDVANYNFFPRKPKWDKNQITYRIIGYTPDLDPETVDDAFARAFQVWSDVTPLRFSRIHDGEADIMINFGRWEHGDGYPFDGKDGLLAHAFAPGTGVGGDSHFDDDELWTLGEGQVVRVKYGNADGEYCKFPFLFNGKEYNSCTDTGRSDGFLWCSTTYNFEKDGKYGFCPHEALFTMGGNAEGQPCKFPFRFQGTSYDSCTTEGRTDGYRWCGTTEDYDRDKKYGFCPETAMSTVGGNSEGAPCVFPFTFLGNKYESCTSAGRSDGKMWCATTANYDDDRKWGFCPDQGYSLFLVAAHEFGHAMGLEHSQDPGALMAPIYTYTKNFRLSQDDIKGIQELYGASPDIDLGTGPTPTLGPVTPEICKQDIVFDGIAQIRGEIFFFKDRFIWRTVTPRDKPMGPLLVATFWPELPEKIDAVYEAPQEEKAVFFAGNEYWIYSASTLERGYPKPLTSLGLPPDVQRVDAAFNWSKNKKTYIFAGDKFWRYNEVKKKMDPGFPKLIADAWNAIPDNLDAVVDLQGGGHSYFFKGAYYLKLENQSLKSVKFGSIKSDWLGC
# Sequence of human Matrix Metalloproteinase-3 (MMP3), MMP3 (gene 4314) (P08254 whole entry, looked up): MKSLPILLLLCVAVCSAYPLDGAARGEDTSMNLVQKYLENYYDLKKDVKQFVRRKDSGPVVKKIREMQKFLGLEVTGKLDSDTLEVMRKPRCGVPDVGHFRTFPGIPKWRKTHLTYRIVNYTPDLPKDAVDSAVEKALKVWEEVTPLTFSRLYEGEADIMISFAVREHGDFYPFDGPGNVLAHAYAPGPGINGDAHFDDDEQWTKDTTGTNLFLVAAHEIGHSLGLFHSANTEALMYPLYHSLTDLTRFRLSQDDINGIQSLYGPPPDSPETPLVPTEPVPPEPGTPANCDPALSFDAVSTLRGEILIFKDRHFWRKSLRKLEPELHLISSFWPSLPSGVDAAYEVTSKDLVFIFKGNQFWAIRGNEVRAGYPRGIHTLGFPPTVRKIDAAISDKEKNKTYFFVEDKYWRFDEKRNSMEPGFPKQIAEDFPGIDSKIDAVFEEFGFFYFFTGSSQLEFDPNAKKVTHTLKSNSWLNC
# Sequence of Mitogen-activated protein kinase 3 (Homo sapiens) (P27361 whole entry, looked up): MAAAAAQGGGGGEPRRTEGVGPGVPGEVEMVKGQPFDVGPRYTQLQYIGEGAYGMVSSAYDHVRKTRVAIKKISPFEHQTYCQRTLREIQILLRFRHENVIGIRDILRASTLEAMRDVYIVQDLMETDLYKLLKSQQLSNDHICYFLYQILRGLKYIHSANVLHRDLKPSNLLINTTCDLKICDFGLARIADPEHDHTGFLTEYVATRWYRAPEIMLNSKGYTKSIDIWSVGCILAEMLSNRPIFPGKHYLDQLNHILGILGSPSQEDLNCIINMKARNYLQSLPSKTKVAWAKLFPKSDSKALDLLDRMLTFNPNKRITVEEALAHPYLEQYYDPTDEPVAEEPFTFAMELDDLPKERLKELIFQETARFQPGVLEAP
# Sequence of human Phosphodiesterase 4A1 (PDE4A1), PDE4A (gene 5141) (P27815 whole entry, looked up): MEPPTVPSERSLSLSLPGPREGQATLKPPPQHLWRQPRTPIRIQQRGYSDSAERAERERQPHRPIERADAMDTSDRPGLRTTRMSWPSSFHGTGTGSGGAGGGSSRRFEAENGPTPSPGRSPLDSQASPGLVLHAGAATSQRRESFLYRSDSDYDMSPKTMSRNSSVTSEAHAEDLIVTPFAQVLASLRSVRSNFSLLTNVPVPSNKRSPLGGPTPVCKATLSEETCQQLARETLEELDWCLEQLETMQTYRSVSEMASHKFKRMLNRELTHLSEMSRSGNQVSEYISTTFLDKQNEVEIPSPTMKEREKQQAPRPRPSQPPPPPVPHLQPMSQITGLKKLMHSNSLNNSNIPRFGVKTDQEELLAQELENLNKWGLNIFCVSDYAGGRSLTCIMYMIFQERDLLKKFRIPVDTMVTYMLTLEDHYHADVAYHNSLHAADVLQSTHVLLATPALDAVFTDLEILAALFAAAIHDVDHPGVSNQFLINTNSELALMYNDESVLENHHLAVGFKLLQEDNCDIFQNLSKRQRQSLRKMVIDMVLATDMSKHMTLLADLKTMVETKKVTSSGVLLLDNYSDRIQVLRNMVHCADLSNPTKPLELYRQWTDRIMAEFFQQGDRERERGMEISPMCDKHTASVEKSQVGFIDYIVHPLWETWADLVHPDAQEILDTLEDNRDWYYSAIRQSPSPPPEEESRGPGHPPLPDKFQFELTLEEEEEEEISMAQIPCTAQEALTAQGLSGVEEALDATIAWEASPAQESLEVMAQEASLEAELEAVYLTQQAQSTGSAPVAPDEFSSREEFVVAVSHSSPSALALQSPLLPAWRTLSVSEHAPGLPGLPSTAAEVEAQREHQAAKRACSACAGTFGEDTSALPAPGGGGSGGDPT
# Sequence of human Matrix Metalloproteinase-7 (MMP7), MMP7 (gene 4316) (P09237 whole entry, looked up): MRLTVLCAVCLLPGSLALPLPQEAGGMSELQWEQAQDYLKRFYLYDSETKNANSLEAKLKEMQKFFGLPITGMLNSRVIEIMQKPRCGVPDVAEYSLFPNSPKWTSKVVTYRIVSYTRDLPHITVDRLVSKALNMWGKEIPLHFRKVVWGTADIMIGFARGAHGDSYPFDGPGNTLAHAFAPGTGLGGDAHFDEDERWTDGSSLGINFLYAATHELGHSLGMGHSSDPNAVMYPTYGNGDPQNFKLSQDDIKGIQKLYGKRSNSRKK
# Sequence of human Phosphodiesterase 10 (PDE10), PDE10A (gene 10846) (Q9Y233 whole entry, looked up): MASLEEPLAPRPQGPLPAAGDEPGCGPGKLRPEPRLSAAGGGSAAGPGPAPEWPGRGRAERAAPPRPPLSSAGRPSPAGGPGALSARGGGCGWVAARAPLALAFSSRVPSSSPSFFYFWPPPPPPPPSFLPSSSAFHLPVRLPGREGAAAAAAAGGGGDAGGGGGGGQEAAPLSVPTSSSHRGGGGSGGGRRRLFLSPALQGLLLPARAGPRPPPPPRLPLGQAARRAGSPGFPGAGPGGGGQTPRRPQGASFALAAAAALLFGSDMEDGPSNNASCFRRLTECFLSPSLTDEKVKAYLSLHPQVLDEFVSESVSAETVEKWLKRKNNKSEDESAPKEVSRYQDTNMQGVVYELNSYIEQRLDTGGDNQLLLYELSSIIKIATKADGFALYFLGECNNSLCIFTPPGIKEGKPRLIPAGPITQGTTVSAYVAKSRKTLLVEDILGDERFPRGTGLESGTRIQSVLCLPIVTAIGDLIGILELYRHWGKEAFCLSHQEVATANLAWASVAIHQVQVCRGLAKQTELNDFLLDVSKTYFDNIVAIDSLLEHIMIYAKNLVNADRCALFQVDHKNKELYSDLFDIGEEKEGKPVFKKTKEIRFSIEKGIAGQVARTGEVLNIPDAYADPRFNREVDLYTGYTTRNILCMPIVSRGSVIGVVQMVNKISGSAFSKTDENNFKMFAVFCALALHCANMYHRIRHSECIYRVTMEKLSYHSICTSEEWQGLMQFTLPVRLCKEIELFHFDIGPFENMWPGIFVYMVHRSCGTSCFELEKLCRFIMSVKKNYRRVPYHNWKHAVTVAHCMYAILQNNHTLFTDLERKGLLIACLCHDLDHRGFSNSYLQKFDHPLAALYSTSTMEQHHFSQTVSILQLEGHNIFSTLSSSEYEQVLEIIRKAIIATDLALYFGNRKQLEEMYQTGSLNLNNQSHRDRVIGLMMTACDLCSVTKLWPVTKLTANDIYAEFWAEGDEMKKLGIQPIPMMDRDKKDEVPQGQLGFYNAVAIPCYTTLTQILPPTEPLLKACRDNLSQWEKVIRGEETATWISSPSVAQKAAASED
# Sequence of human Matrix Metalloproteinase-9 (MMP9), MMP9 (gene 4318) (P14780 whole entry, looked up): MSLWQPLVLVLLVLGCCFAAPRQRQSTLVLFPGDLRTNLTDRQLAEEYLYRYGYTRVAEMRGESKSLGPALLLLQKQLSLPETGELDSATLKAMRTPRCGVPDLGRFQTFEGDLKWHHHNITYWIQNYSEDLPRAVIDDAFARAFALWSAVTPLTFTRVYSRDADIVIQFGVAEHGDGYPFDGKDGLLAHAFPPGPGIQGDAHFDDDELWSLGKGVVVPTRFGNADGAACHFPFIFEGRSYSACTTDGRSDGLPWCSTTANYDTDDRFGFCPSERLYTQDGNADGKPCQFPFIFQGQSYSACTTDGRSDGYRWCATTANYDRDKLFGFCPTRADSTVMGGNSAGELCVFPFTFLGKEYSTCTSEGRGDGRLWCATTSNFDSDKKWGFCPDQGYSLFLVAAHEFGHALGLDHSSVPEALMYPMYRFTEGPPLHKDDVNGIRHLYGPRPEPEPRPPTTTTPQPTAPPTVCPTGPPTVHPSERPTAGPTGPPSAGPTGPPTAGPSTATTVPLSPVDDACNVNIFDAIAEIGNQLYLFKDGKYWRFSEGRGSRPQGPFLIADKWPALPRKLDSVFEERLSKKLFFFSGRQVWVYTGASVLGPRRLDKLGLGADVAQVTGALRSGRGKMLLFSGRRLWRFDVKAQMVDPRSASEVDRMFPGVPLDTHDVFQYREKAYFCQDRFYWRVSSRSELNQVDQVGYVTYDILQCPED
# Sequence of human Protein Phosphatase, Mg2+/Mn2+ Dependent 1A (PPM1A), PPM1A (gene 5494) (P35813 whole entry, looked up): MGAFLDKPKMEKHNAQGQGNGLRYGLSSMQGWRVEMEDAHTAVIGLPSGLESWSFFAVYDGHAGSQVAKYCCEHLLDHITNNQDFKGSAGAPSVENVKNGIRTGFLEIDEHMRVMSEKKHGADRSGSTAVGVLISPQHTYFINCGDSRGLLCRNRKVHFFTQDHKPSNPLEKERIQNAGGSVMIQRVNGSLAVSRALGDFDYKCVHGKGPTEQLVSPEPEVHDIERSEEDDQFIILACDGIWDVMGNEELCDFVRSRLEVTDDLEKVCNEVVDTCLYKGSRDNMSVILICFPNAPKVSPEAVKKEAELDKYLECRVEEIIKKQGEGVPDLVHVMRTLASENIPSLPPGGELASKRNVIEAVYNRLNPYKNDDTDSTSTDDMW
smiles,measurement,setting,value
Cc1cc(Cc2ccc(N)c(C)c2)ccc1N,outcome,[1],inactive
CCc1cc(C2=C(C(=O)O)N(c3ccccc3C(F)(F)F)S(=O)(=O)c3ccccc32)cc2c1OCO2,AC50,[2],29.6 µM (active)
same,outcome,[3],inactive
same,AC50,[4],25 µM (active)
same,outcome,[5],inactive
same,outcome,[6],inactive
same,outcome,[7],inactive
O=C1CCCCC1,outcome,[8],inactive
CCCCc1nc2cccnc2n1Cc1ccc(-c2ccccc2-c2nnn[nH]2)cc1,outcome,[8],inactive
same,AC50,[2],24.1 µM (active)
same,AC50,[4],22.9 µM (active)
same,AC50,[5],11.6 µM (active)
same,AC50,[6],11.3 µM (active)
same,AC50,[7],13 µM (active)
c1ccc2occc2c1,outcome,[1],inactive
same,outcome,[9],inactive
O=C(O)c1[nH]n(-c2ccc(S(=O)(=O)O)cc2)c(=O)c1N=Nc1ccc(S(=O)(=O)O)cc1,AC50,[2],23.6 µM (active)
same,AC50,[3],12.3 µM (active)
same,AC50,[4],23.6 µM (active)
Cc1ccc(-c2cc(C(F)(F)F)nn2-c2ccc(S(N)(=O)=O)cc2)cc1,outcome,[3],inactive
same,outcome,[1],inactive
CCCCCCCCCCCCCCOS(=O)(=O)O,AC50,[4],26 µM (active)
same,AC50,[5],18.6 µM (active)
NC=O,outcome,[8],inactive
CS(=O)(=O)c1ccc([C@@H](C[C@H]2CCC(=O)C2)C(=O)Nc2cnccn2)cc1Cl,outcome,[8],inactive
same,AC50,[6],23.3 µM (active)
O=Cc1ccccc1C=O,AC50,[4],6.96 µM (active)
NC(=Nc1ccccc1)Nc1ccccc1,outcome,[8],inactive
CSc1ccc(Oc2ccc(S(N)(=O)=O)cc2CN(C)C)cc1C,AC50,[1],9.97 µM (active)
same,outcome,[10],inactive
CN(C)C(=O)NC1(c2ccccc2)CCN(CCC[C@]2(c3ccc(Cl)c(Cl)c3)CCCN(C(=O)c3ccccc3)C2)CC1,outcome,[8],inactive
same,outcome,[11],inactive
same,outcome,[5],inactive
same,outcome,[12],inactive
